{"source": "paper PMC8384837", "about": "“Expanding the binding specificity for RNA recognition by a PUF domain”", "experiment_in_all_cases": "yeast three-hybrid, YBZ-1, SC-Leu-His + 0.5 mM 3-AT, 4 days", "details_in_all_cases": "tags: N-Gal4 AD-HA kept; label: inside an RPR1-promoter hybrid RNA with tandem MS2 sites; ssRNA", "key": {"PUM1 PUF domain R1-YPR": {"molecular_target": "PUM1 PUF domain R1-YPR (Homo sapiens, UniProt Q14671 828-1176, S863Y;R864P;Q867R)", "summary_of_the_method": "(§1)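 Pumilio-1 PUF domain libraries, randomized at the three base-contacting residues of each repeat, were co-expressed with matching RNA elements from a centromeric plasmid in strain YBZ-1, which carries a LexA–MS2 coat fusion and a HIS3 reporter. Transformants grew for four days on SC-Leu (input) or on SC-Leu-His + 0.5 mM 3-AT (selection), and the repeat regions were PCR-amplified and Illumina-sequenced. The interaction score is the log change in variant frequency from input to selection. That logarithm is base 2, with a pseudocount of 1 where a variant was absent.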"}, "PUM1 PUF domain R5-DGA": {"molecular_target": "PUM1 PUF domain R5-DGA (Homo sapiens, UniProt Q14671 828-1176, C1007D;R1008G;Q1011A)", "summary_of_the_method": "as §1"}, "PUM1 PUF domain R5-GRG": {"molecular_target": "PUM1 PUF domain R5-GRG (Homo sapiens, UniProt Q14671 828-1176, C1007G;Q1011G)", "summary_of_the_method": "as §1"}, "PUM1 PUF domain R6-SYA": {"molecular_target": "T1, PUM1 PUF domain R6-SYA (Homo sapiens, UniProt Q14671 828-1176, N1043S;Q1047A)", "T1 sequence": "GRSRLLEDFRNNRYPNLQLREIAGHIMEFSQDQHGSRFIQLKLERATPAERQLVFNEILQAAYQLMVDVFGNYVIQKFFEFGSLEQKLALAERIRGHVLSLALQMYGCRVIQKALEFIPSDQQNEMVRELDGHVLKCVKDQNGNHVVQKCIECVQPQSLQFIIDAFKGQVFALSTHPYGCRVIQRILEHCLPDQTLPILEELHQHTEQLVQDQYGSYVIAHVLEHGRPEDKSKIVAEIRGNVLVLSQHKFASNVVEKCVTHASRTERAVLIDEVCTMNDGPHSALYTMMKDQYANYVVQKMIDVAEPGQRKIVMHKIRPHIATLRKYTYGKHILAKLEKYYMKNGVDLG", "summary_of_the_method": "as §1"}, "PUM1 PUF domain R8-SWS": {"molecular_target": "PUM1 PUF domain R8-SWS (Homo sapiens, UniProt Q14671 828-1176, N1122S;Y1123W;Q1126S)", "summary_of_the_method": "as §1"}, "PUM1 PUF domain R3-VRT": {"molecular_target": "PUM1 PUF domain R3-VRT (Homo sapiens, UniProt Q14671 828-1176, C935V;Q939T)", "summary_of_the_method": "as §1"}, "PUM1 PUF domain R3-YWG": {"molecular_target": "PUM1 PUF domain R3-YWG (Homo sapiens, UniProt Q14671 828-1176, C935Y;R936W;Q939G)", "summary_of_the_method": "as §1"}, "PUM1 PUF domain R7-RCG": {"molecular_target": "PUM1 PUF domain R7-RCG (Homo sapiens, UniProt Q14671 828-1176, S1079R;N1080C;E1083G)", "summary_of_the_method": "as §1"}, "PUM1 PUF domain R3-WWV": {"molecular_target": "PUM1 PUF domain R3-WWV (Homo sapiens, UniProt Q14671 828-1176, C935W;R936W;Q939V)", "summary_of_the_method": "as §1"}, "PUM1 PUF domain R3-LFM": {"molecular_target": "PUM1 PUF domain R3-LFM (Homo sapiens, UniProt Q14671 828-1176, C935L;R936F;Q939M)", "summary_of_the_method": "as §1"}}, "data": [{"sequence": "GGCUAGAACUAGUGGAUCCCCCGGCGCCCGGCGGCUCGAGCCCGGGUAAGUGUAAAUCGUCUGCAUGCCGCCGGGCGCCAUGCCUGCAGGUCGACUCUAGAAAACAUG", "values": [{"measurement": "binding signal", "setting": "PUM1 PUF domain R1-YPR", "result": "3.29 log2 enrichment (interaction score)"}]}, {"sequence": "GGCUAGAACUAGUGGAUCCCCCGGCGCCCGGCGGCUCGAGCCCGGGUAAGUGUUAAUAGUCUGCAUGCCGCCGGGCGCCAUGCCUGCAGGUCGACUCUAGAAAACAUG", "values": [{"measurement": "binding signal", "setting": "PUM1 PUF domain R5-DGA", "result": "2.6 log2 enrichment (interaction score)"}, {"measurement": "binding signal", "setting": "PUM1 PUF domain R5-GRG", "result": "3.72 log2 enrichment (interaction score)"}]}, {"sequence": "GGCUAGAACUAGUGGAUCCCCCGGCGCCCGGCGGCUCGAGCCCGGGUAAGUGUAAAUAGUCUGCAUGCCGCCGGGCGCCAUGCCUGCAGGUCGACUCUAGAAAACAUG", "values": [{"measurement": "binding signal", "setting": "PUM1 PUF domain R6-SYA", "result": "2.48 log2 enrichment (interaction score)"}, {"measurement": "binding signal", "setting": "PUM1 PUF domain R8-SWS", "result": "2.46 log2 enrichment (interaction score)"}, {"measurement": "binding signal", "setting": "PUM1 PUF domain R5-GRG", "result": "3.08 log2 enrichment (interaction score)"}, {"measurement": "binding signal", "setting": "PUM1 PUF domain R3-VRT", "result": "3.97 log2 enrichment (interaction score)"}, {"measurement": "binding signal", "setting": "PUM1 PUF domain R3-YWG", "result": "4.94 log2 enrichment (interaction score)"}]}, {"sequence": "GGCUAGAACUAGUGGAUCCCCCGGCGCCCGGCGGCUCGAGCCCGGGUAAGUGUAAAUUGUCUGCAUGCCGCCGGGCGCCAUGCCUGCAGGUCGACUCUAGAAAACAUG", "values": [{"measurement": "binding signal", "setting": "PUM1 PUF domain R1-YPR", "result": "5.44 log2 enrichment (interaction score)"}]}, {"sequence": "GGCUAGAACUAGUGGAUCCCCCGGCGCCCGGCGGCUCGAGCCCGGGUAAGCGUAAAUAGUCUGCAUGCCGCCGGGCGCCAUGCCUGCAGGUCGACUCUAGAAAACAUG", "values": [{"measurement": "binding signal", "setting": "PUM1 PUF domain R8-SWS", "result": "2.67 log2 enrichment (interaction score)"}]}, {"sequence": "GGCUAGAACUAGUGGAUCCCCCGGCGCCCGGCGGCUCGAGCCCGGGUAAGUGUGAAUAGUCUGCAUGCCGCCGGGCGCCAUGCCUGCAGGUCGACUCUAGAAAACAUG", "values": [{"measurement": "binding signal", "setting": "PUM1 PUF domain R5-GRG", "result": "3.07 log2 enrichment (interaction score)"}]}, {"sequence": "GGCUAGAACUAGUGGAUCCCCCGGCGCCCGGCGGCUCGAGCCCGGGUAAGUUUAAAUAGUCUGCAUGCCGCCGGGCGCCAUGCCUGCAGGUCGACUCUAGAAAACAUG", "values": [{"measurement": "binding signal", "setting": "PUM1 PUF domain R7-RCG", "result": "2.43 log2 enrichment (interaction score)"}]}, {"sequence": "GGCUAGAACUAGUGGAUCCCCCGGCGCCCGGCGGCUCGAGCCCGGGUAAGUGUCAAUAGUCUGCAUGCCGCCGGGCGCCAUGCCUGCAGGUCGACUCUAGAAAACAUG", "values": [{"measurement": "binding signal", "setting": "PUM1 PUF domain R5-GRG", "result": "0.84 log2 enrichment (interaction score)"}]}, {"sequence": "GGCUAGAACUAGUGGAUCCCCCGGCGCCCGGCGGCUCGAGCCCGGGUAAGUGUAAUUAGUCUGCAUGCCGCCGGGCGCCAUGCCUGCAGGUCGACUCUAGAAAACAUG", "values": [{"measurement": "binding signal", "setting": "PUM1 PUF domain R3-WWV", "result": "2.73 log2 enrichment (interaction score)"}, {"measurement": "binding signal", "setting": "PUM1 PUF domain R3-YWG", "result": "4.54 log2 enrichment (interaction score)"}]}, {"sequence": "GGCUAGAACUAGUGGAUCCCCCGGCGCCCGGCGGCUCGAGCCCGGGUAAGUGUAAGUAGUCUGCAUGCCGCCGGGCGCCAUGCCUGCAGGUCGACUCUAGAAAACAUG", "values": [{"measurement": "binding signal", "setting": "PUM1 PUF domain R3-WWV", "result": "4.18 log2 enrichment (interaction score)"}, {"measurement": "binding signal", "setting": "PUM1 PUF domain R3-YWG", "result": "6.77 log2 enrichment (interaction score)"}, {"measurement": "binding signal", "setting": "PUM1 PUF domain R3-LFM", "result": "5.47 log2 enrichment (interaction score)"}]}]}
